Values without a mark were called inactive. Calls of active or inactive are those of the source.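 Rule for the calls, unless noted: active = inhibition above 50%; inactive = the rest.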
Test: antimalarial activity against Dd2 strain (AID 2302;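 active = growth inhibition above 50% at the single 2 µM test dose, taken to imply half-maximal potency below 2 µM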;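 note: 0% = DMSO untreated growth and 100% = chloroquine plus artemisinin killed control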)
Settings: P. falciparum Dd2 in RBCs, LDH growth readout, 72 h; at 2 µM; hits give high values

Structure (SMILES) | growth inhibition
CCn1c(Cc2ccccc2)nnc1SCC(=O)N1c2ccccc2Sc2ccccc21 | 96% (active)
CCCc1ccc(S(=O)(=O)NC2CCN(c3ccnc(Nc4ccc(OC)cc4)n3)C2)cc1 (stereo not given) | 45%
CCc1cc2c(O)c([N+](=O)[O-])c(=O)oc2cc1OCCCCCOc1cc2oc(=O)c([N+](=O)[O-])c(O)c2cc1CC | 0%
CCCCOc1ccc(C(O)C(CN2CCCCC2)c2ccccc2)cc1 (stereo not given) | 84% (active)
O=C(Cc1cccs1)NCC(c1ccccc1Cl)c1c[nH]c2ccccc12 (stereo not given) | 56% (active)
O=C(Nc1ccc(OC2CCN(Cc3ccc(F)cc3)CC2)cc1)c1cccs1 | 52% (active)
Cc1cc(C(F)(F)F)n2nc(C(=O)N(Cc3cncn3Cc3cccc(F)c3)CC3CC3)cc2n1 | 92% (active)
O=C(/C=C/c1ccc(Cl)c(Cl)c1)NCCCCCN1CCCN(C(=O)Nc2ccc(F)c(Cl)c2)CC1 | 0%
COc1ccc(CN2CCC(NCc3cccc(C(F)(F)F)c3)CC2)cc1 | 8%
Cc1cccc2[nH]c(-c3cccc(-c4cccc(NC(=O)C5CC(=O)Nc6ccccc65)c4)c3)nc12 (stereo not given) | 25%
COc1ccc2ccccc2c1C=NNc1ccnc2cc(Cl)ccc12 | 94% (active)
Cc1nn(-c2ccc(Cl)cc2)c2[nH]c(CN3CCN(c4cccc(Cl)c4)CC3)cc(=O)c12 | 98% (active)
O=C(Nc1cccc(CN2CCCN(Cc3ccc(O)cc3)CC2)c1)c1cc(F)cc(F)c1 | 13%
CC(C)N(CCOc1ccc2c(c1)N(C(=O)Nc1cc(Br)cc(C(F)(F)F)c1)CC2)C(C)C | 100% (active)
Cc1ccc2cc(NC(=O)CCCCCCCON3C(N)=NC(N)=NC34CCCCC4)ccc2n1 | 86% (active)
CCOc1ccc(-c2cc3nc(C4CCNCC4)c(C(=O)Nc4ccc(C)cc4Cl)cn3n2)cc1 | 22%
COc1ccccc1CNc1nc(Nc2ccccc2C)nc2ccccc12 | 67% (active)
O=C(/C=C/c1ccccc1)N1CCOC(CCN2CCC(c3ccccc3)CC2)(c2ccc(Cl)c(Cl)c2)C1 (stereo not given) | 63% (active)
COCCCNc1sc(S(=O)(=O)c2ccccc2)nc1S(=O)(=O)c1ccc(Cl)cc1 | 87% (active)
CC(C)c1ccc(NC(=O)c2ccc(C(=O)NCC3CCN(CC4CCCCC4)CC3)cc2)cc1 | 18%

Structure (SMILES) | growth inhibition
CCOC(=O)C(NC(=O)c1ccc([N+](=O)[O-])o1)C(C)C (stereo not given) | 8%
O=C(Nc1cccc(OCCN2CCCC2)c1)Nc1ccc(Cl)c(Cl)c1 | 22%
COc1ccc2ccccc2c1CNCC1CCN(CC2CCCCC2)CC1 | 27%
COc1cc2c(cc1S(=O)(=O)c1ccc(NC(=O)Nc3ccc(F)cc3)cc1)CCN(C)CC2 | 55% (active)
CCNc1cc(C(=O)N[C@@H](Cc2ccoc2)[C@H](O)CNC(C)CCCC(C)C)cc(N2CCCCS2(=O)=O)c1 (stereo not given in full) | 68% (active)
O=c1cc(NCCC(CNCc2ccc(Br)o2)NCc2cc(Br)cc(Br)c2)[nH]c2ccccc12 (stereo not given) | 90% (active)
CCNc1cc(C(=O)N[C@@H](Cc2ccccc2)[C@H](O)CNC(C)(C)CC(C)(C)C)c(F)c(N2CCCCS2(=O)=O)c1 | 63% (active)
CS(=O)(=O)c1ccc(CCNCc2ccc(-c3ccc(CN(C(=O)C4CC(=O)c5ccccc54)C4CCN(Cc5ccccc5)CC4)cc3)nc2)cc1 (stereo not given) | 49%
O=C(NC1CCCCC1)N(Cc1ccc(-c2ccc(CNC3CCCC3)cc2)cc1)C1CCN(Cc2ccccc2)CC1 | 86% (active)
CCCCCCCCc1[nH]c(C)c(Br)c(=O)c1Br | 95% (active)
O=C1C[C@@H]([S@@](=O)Cc2nccs2)N1CCOCCCCCCc1ccc(Cl)cc1 | 0%
Cc1ccc2[nH]c3c(NCCCN4CCOCC4)ncnc3c2c1 | 9%
c1ccc2c(c1)CN(Cc1cc3ccccc3[nH]1)CC1(CCN(Cc3c[nH]c4cnccc34)CC1)O2 | 62% (active)
CC1(C)N=C(N)N=C(N)N1OCCCc1cc(Cl)c(Cl)cc1Cl | 96% (active)
O=C(NCc1ccc2c(c1)OCO2)c1nn(CCN2CCC(N3CCCC3)CC2)cc1-c1ccc(Cl)c(Cl)c1 | 17%
COc1ccc(N(c2nc(-c3cc(Cl)ccc3Cl)cs2)C2CCNC2)cc1 (stereo not given) | 9%
O=S(=O)(c1cc(Cl)sc1Cl)N(CCC(O)(C(F)(F)F)C(F)(F)F)Cc1cccc(O)c1 | 97% (active)
CC1CCC2(CC1)N=C(N)N=C(N)N2OCc1cc2ccccc2c2ccccc12 (stereo not given) | 41%
Cc1ccccc1CCNC(=O)c1cnc(N2CCN(c3ccncc3)CC2)c(Cl)c1 | 95% (active)
CCCN(CCC)CCOc1ccc(C(O)(C#CC(O)(c2ccc(OCCN(CCC)CCC)cc2)c2cccc(Cl)c2)c2cccc(Cl)c2)cc1 (stereo not given) | 98% (active)

Test: human hepatoma cell viability loss – ATP luminescence, cytotoxicity control for P. falciparum antimalarial project, primary screen (AID 2303);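 note: 0% = DMSO wells and 100% = digitonin-killed cells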
Settings: HepG2 viability, 24-48 h, at 10 µM, hits give high values

Structure (SMILES) | inhibition
CCn1c(Cc2ccccc2)nnc1SCC(=O)N1c2ccccc2Sc2ccccc21 | -8%
CCCc1ccc(S(=O)(=O)NC2CCN(c3ccnc(Nc4ccc(OC)cc4)n3)C2)cc1 (stereo not given) | 42%
CCc1cc2c(O)c([N+](=O)[O-])c(=O)oc2cc1OCCCCCOc1cc2oc(=O)c([N+](=O)[O-])c(O)c2cc1CC | 11%
CCCCOc1ccc(C(O)C(CN2CCCCC2)c2ccccc2)cc1 (stereo not given) | 7%
O=C(Cc1cccs1)NCC(c1ccccc1Cl)c1c[nH]c2ccccc12 (stereo not given) | 12%
O=C(Nc1ccc(OC2CCN(Cc3ccc(F)cc3)CC2)cc1)c1cccs1 | 6%
Cc1cc(C(F)(F)F)n2nc(C(=O)N(Cc3cncn3Cc3cccc(F)c3)CC3CC3)cc2n1 | -2%
O=C(/C=C/c1ccc(Cl)c(Cl)c1)NCCCCCN1CCCN(C(=O)Nc2ccc(F)c(Cl)c2)CC1 | 31%
COc1ccc(CN2CCC(NCc3cccc(C(F)(F)F)c3)CC2)cc1 | 6%
Cc1cccc2[nH]c(-c3cccc(-c4cccc(NC(=O)C5CC(=O)Nc6ccccc65)c4)c3)nc12 (stereo not given) | 13%
COc1ccc2ccccc2c1C=NNc1ccnc2cc(Cl)ccc12 | 20%
Cc1nn(-c2ccc(Cl)cc2)c2[nH]c(CN3CCN(c4cccc(Cl)c4)CC3)cc(=O)c12 | 0%
O=C(Nc1cccc(CN2CCCN(Cc3ccc(O)cc3)CC2)c1)c1cc(F)cc(F)c1 | 15%
CC(C)N(CCOc1ccc2c(c1)N(C(=O)Nc1cc(Br)cc(C(F)(F)F)c1)CC2)C(C)C | 8%
Cc1ccc2cc(NC(=O)CCCCCCCON3C(N)=NC(N)=NC34CCCCC4)ccc2n1 | 6%
CCOc1ccc(-c2cc3nc(C4CCNCC4)c(C(=O)Nc4ccc(C)cc4Cl)cn3n2)cc1 | 63% (active)
COc1ccccc1CNc1nc(Nc2ccccc2C)nc2ccccc12 | 24%
O=C(/C=C/c1ccccc1)N1CCOC(CCN2CCC(c3ccccc3)CC2)(c2ccc(Cl)c(Cl)c2)C1 (stereo not given) | 4%
COCCCNc1sc(S(=O)(=O)c2ccccc2)nc1S(=O)(=O)c1ccc(Cl)cc1 | -7%
CC(C)c1ccc(NC(=O)c2ccc(C(=O)NCC3CCN(CC4CCCCC4)CC3)cc2)cc1 | 26%

Structure (SMILES) | inhibition
CCOC(=O)C(NC(=O)c1ccc([N+](=O)[O-])o1)C(C)C (stereo not given) | -3%
O=C(Nc1cccc(OCCN2CCCC2)c1)Nc1ccc(Cl)c(Cl)c1 | 3%
COc1ccc2ccccc2c1CNCC1CCN(CC2CCCCC2)CC1 | 23%
COc1cc2c(cc1S(=O)(=O)c1ccc(NC(=O)Nc3ccc(F)cc3)cc1)CCN(C)CC2 | -1%
CCNc1cc(C(=O)N[C@@H](Cc2ccoc2)[C@H](O)CNC(C)CCCC(C)C)cc(N2CCCCS2(=O)=O)c1 (stereo not given in full) | -2%
O=c1cc(NCCC(CNCc2ccc(Br)o2)NCc2cc(Br)cc(Br)c2)[nH]c2ccccc12 (stereo not given) | 2%
CCNc1cc(C(=O)N[C@@H](Cc2ccccc2)[C@H](O)CNC(C)(C)CC(C)(C)C)c(F)c(N2CCCCS2(=O)=O)c1 | 8%
CS(=O)(=O)c1ccc(CCNCc2ccc(-c3ccc(CN(C(=O)C4CC(=O)c5ccccc54)C4CCN(Cc5ccccc5)CC4)cc3)nc2)cc1 (stereo not given) | 9%
O=C(NC1CCCCC1)N(Cc1ccc(-c2ccc(CNC3CCCC3)cc2)cc1)C1CCN(Cc2ccccc2)CC1 | 31%
CCCCCCCCc1[nH]c(C)c(Br)c(=O)c1Br | 2%
O=C1C[C@@H]([S@@](=O)Cc2nccs2)N1CCOCCCCCCc1ccc(Cl)cc1 | -4%
Cc1ccc2[nH]c3c(NCCCN4CCOCC4)ncnc3c2c1 | -1%
c1ccc2c(c1)CN(Cc1cc3ccccc3[nH]1)CC1(CCN(Cc3c[nH]c4cnccc34)CC1)O2 | 27%
CC1(C)N=C(N)N=C(N)N1OCCCc1cc(Cl)c(Cl)cc1Cl | 55% (active)
O=C(NCc1ccc2c(c1)OCO2)c1nn(CCN2CCC(N3CCCC3)CC2)cc1-c1ccc(Cl)c(Cl)c1 | 21%
COc1ccc(N(c2nc(-c3cc(Cl)ccc3Cl)cs2)C2CCNC2)cc1 (stereo not given) | 21%
O=S(=O)(c1cc(Cl)sc1Cl)N(CCC(O)(C(F)(F)F)C(F)(F)F)Cc1cccc(O)c1 | -4%
CC1CCC2(CC1)N=C(N)N=C(N)N2OCc1cc2ccccc2c2ccccc12 (stereo not given) | 27%
Cc1ccccc1CCNC(=O)c1cnc(N2CCN(c3ccncc3)CC2)c(Cl)c1 | 36%
CCCN(CCC)CCOc1ccc(C(O)(C#CC(O)(c2ccc(OCCN(CCC)CCC)cc2)c2cccc(Cl)c2)c2cccc(Cl)c2)cc1 (stereo not given) | 100% (active)
